Rows were chosen to be rich in hits. Some 7.9% of all compounds tested hit in one or more screens of this group.
HCV inhibitor: blocks hepatitis C virus; Huh7.5.1 HCVcc-Cre infection, luciferase reporter, 44 h; 3.4% of 340,000 active; Potency, µM (doses to about 41.8 µM), inactives show at the top dose activity change, negative = inhibition, actives largely listed as inhibitors; active = well fitted inhibition curve with a large enough effect; inconclusive = small, poorly fitted or top-dose-only effect, or another doubt; inactive = no such curve, though single readings can be large or run the other way; also: potency is read from the fitted curve at half-maximal effect
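Compounds are dispensed onto cells plated 4 h earlier at 1,000 per well, with HCVcc-Cre virus (about 0.5 moi) added next. Following 44 h of culture, luminescent signal is measured for 15 sec after 15 min with substrate at room temperature.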
Marburg entry inh: Marburg virus entry inhibition | Marburg virus pseudotyped entry inhibition, cell reporter | Potency, µM (highest dose often 37.8 µM), inactives show at the highest dose activity change, negative = inhibition, actives largely listed as inhibitors | 1.8% of 300,000 active | AID 540276; calls by dose curve; tested in HEK293 cells; also: potency is read from the fitted curve at half-maximal effect
FMDV antiviral: antivirals against foot and mouth disease virus | FMDV antiviral cell-based qHTS | Potency, µM (titrated, usually from 57.9 µM), inactives show at the top dose activity change, negative = inhibition, actives largely listed as inhibitors | 1.2% of 410,000 active | AID 1159524; calls by dose curve; tested in HEK293T cells; also: read-out not given here; potency is read from the fitted curve at half-maximal effect; nearly all actives have a fitted effect of over 45% in size
LASV entry inh: inhibitors of Lassa virus binding or cell entry; Potency, µM (highest dose often 37.9 µM), for the others: at the highest dose activity change, negative = inhibition, actives largely listed as inhibitors; Lassa virus pseudotype entry inhibition, cell reporter; 1.2% of 300,000 active; calls by dose curve; tested in HEK293 cells; also: potency is read from the fitted curve at half-maximal effect; nearly all actives have a fitted effect of over 50% in size
HCMV inh: inhibitors of human cytomegalovirus; activity change, negative = inhibition, % at 57.5 µM; HFF cells, HCMV-luciferase reporter, 72 h; active compounds read low; 4.5% of 410,000 active; in the data active = activity change below about -60%; inconclusive = no clear call, values can overlap the other calls; inactive = above about -39%
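Two-dose cell screen: HFF monolayers treated with compounds and infected with luciferase-expressing HCMV at 1 PFU/cell, 72 h at 37C, then lysed for luciferase measurement.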
Active calls of the source: *; [ ] = another dose, or the depositor's remark. % is scaled to controls: 0 for no effect and ±100 for the full control effect.

For Cc1cccc(C(=O)NC(=O)Nc2ccc(-c3cc(C(F)(F)F)nn3-c3ccccc3)cc2)c1 the results were FMDV antiviral inconclusive, LASV entry inh inconclusive and HCMV inh 5.
For CC(=O)c1ccc(N2CCN(c3ncnc4c3cnn4-c3cc(Cl)ccc3C)CC2)cc1 the results were FMDV antiviral 14µM*, LASV entry inh 0%[46.1 µM] and HCMV inh -8.
For CNC(CC(=O)c1ccc([N+](=O)[O-])cc1)C(Cl)(Cl)Cl (stereo not given) the results were HCV inhibitor 9%, Marburg entry inh inconclusive, FMDV antiviral 32µM* and LASV entry inh inconclusive.
`CC(=O)c1ccc(NC(=O)COC(=O)c2c3c(nc4ccccc24)/C(=C\c2cccs2)CCC3)cc1` gave HCV inhibitor inconclusive, Marburg entry inh 8.9µM*, FMDV antiviral inconclusive, LASV entry inh inconclusive and HCMV inh inconclusive.
Screening O=C(c1cccs1)N1C[C@@H](O)[C@@H](n2cc(C3CC3)nn2)C[C@@H]1c1ccccc1 returned LASV entry inh 8%[46.1 µM].
COc1ccc(N2C(=O)/C(=C/C=C/c3ccccc3[N+](=O)[O-])C(=O)NC2=S)cc1 was read as HCV inhibitor 22%, Marburg entry inh 14%[46.1 µM], FMDV antiviral 22µM*, LASV entry inh -18% and HCMV inh 0.
`C[C@@H]1CN([C@@H](C)CO)C(=O)CCCn2nncc2CO[C@@H]1CN(C)C(=O)Cc1ccccc1` gave FMDV antiviral 0% and HCMV inh 18.
For COc1ccc2c3c(n(C)c2c1)[C@@H](CO)N(C(C)=O)CC31CN(Cc2nccs2)C1 the results were HCMV inh 5.
`CCOC(=O)N1CCC(NC(=O)c2ccc3c(c2)N(C)C(=O)/C(=C/c2cccc(OC)c2)S3)CC1` gave HCV inhibitor 3.2µM*, FMDV antiviral inconclusive and HCMV inh -19.
For CCN(CC)CCN1C(=O)c2ccccc2NC1c1ccc(N(C)C)cc1 (stereo not given) the results were HCV inhibitor 12%, Marburg entry inh -6%[46.1 µM], FMDV antiviral 3.2µM*, LASV entry inh -21% and HCMV inh 24.
Screening CCN(CC)c1ccc(/C=N/NC(=O)c2cccc(S(=O)(=O)N3CCOCC3)c2)cc1 returned HCV inhibitor 10µM*, Marburg entry inh 8%, FMDV antiviral 14µM*, LASV entry inh -37% and HCMV inh 47.
Screening CC(=O)Nc1ccc(S(=O)(=O)NCC2CCC(C(=O)N3CCCCCC3)CC2)cc1 (stereo not given) returned HCV inhibitor -3%, Marburg entry inh -3%, FMDV antiviral -17%, LASV entry inh 3.5µM* and HCMV inh -7.
For O=C(c1ccc(Cl)c(Cl)c1)c1cc(-c2ccccn2)c(N2CCOCC2)s1 the results were HCV inhibitor 1%, Marburg entry inh inconclusive, FMDV antiviral -23%, LASV entry inh -10% and HCMV inh -75*.
`C=C1C(=O)C=C2CN(C(=O)c3ccccc3)[C@@](Cc3ccc(F)cc3)(C(=O)OC)[C@@H]12` gave HCV inhibitor inconclusive, Marburg entry inh inconclusive, FMDV antiviral 3.2µM* and LASV entry inh 21µM*.
COc1ccc(N(C(=O)c2ccccc2C)S(=O)(=O)c2ccc3c(c2)n(C)c(=O)n3C)cc1 was read as Marburg entry inh inconclusive, FMDV antiviral -19%, LASV entry inh -8%[46.1 µM] and HCMV inh 1.
For C[C@@H]1CC[C@H]2C(=O)N3[C@@H](CC[C@@H](C)[C@@H]3c3ccc(-c4ccco4)cc3)C(=O)N2[C@@H]1c1ccc(-c2ccco2)cc1 the results were Marburg entry inh -2%[14.2 µM] and LASV entry inh inconclusive.
CC(C)CCOc1ccccc1Cn1c(=O)sc2ccccc21 was read as Marburg entry inh -2%[46.1 µM], FMDV antiviral -13%, LASV entry inh 20%[46.1 µM] and HCMV inh 7.
Screening COc1ccc(C(=O)N/N=C/c2ccc(OC(=O)c3ccccc3)cc2)cc1 returned HCV inhibitor 10%, Marburg entry inh 0%, FMDV antiviral 22%, LASV entry inh 27% and HCMV inh 53.
For Cc1nc2c(cc1C(=O)N/N=C/c1ccc(O)c(O)c1)c(=O)n(C)c(=O)n2C the results were HCV inhibitor inconclusive, Marburg entry inh 25%, FMDV antiviral -25%, LASV entry inh 1% and HCMV inh -74*.
Screening COc1cc(-c2cc(OC)c3c(C)oc(C)c3c(=O)c2)ccc1OC(=O)c1ccc(C)cc1 returned Marburg entry inh inconclusive, FMDV antiviral inconclusive, LASV entry inh 9%[46.1 µM] and HCMV inh 12.
For CC1=C(C(=O)N(C(C)C)C(C)C)CC(CC(=O)NC(c2ccccc2)c2ccccc2)C(=O)N1CCC1=CCCCC1 (stereo not given) the results were FMDV antiviral inconclusive and HCMV inh -110*.
`CCCCn1c(O)c(C(CC)=Nc2ccc(OC)cc2OC)c(=O)[nH]c1=O` gave HCV inhibitor inconclusive, Marburg entry inh inconclusive, FMDV antiviral 18µM*, LASV entry inh inconclusive and HCMV inh -1.
Screening O=S(=O)(NCc1ccco1)N1CCCCCC1 returned HCV inhibitor 2%, Marburg entry inh 3%, FMDV antiviral 34%, LASV entry inh 9% and HCMV inh -62*.
